# Pf growth 48h: Primary qHTS for delayed death inhibitors of the malarial parasite plastid, 48 hour incubation; P. falciparum luciferase growth in erythrocytes, 48 h; Potency, µM (doses to about 28.7 µM), for inactives: at the highest dose activity change, negative = inhibition, hits mostly inhibitors; 310,000 tested, 5.9% active; AID 504832, 2011; note: % is set by controls: 0 for no effect and ±100 for the full control effect
#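 A one-generation exposure of luciferase-tagged malaria parasites in RPMI 1640/Albumax erythrocyte culture, 37 C and 5% CO2. Inhibition is inferred from decreased luminescence after adding detection reagent.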
# NS1 function inh: qHTS Assay for Inhibitors of Influenza NS1 Protein Function. Potency, µM (titrated, usually from 46.1 µM), without a hit: at the highest dose activity, positive = more growth. 270,000 tested, 0.4% active. AID 2326, 2010; calls by dose curve; note: actives are rising curves; nearly all actives have a fitted effect of over 50% in size
#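 In this qHTS, NS1 from influenza A is expressed in budding yeast, where it slows growth. Cells are switched from glucose to 2% galactose medium (pH 6.0, -URA), treated with compound, and growth recovery is read at OD600.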
# AMA1-RON2 inh: qHTS for Inhibitors of AMA1-RON; Towards Development of Antimalarial Drug Lead: Primary Screen; Potency, µM (highest dose often 58.2 µM), for inactives: at the top dose activity change, negative = inhibition, most hits filed as inhibitors; AlphaScreen AMA1-biotinylated RON2 peptide binding; 360,000 tested, 0.2% active;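 note: 0% = vehicle wells and -100% = peptide control; nearly all actives have a fitted effect of over 45% in size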
#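 AMA1 (3D7) with his tag at 25 nM final met compounds first, then biotinylated RON2 peptide at 25 nM; detection used donor plus acceptor beads, 10 µg/mL apiece, read by AlphaScreen after 30 min at room temperature.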
# Sm TGR block: qHTS Assay for the Inhibitors of Schistosoma Mansoni Peroxiredoxins; Schistosoma mansoni thioredoxin glutathione reductase (TGR), Q962Y6; purified TGR, DTNB reduction, TNB absorbance 405 nm; Potency, µM (highest dose often 114 µM), for the others: top-dose activity change, negative = inhibition, hits mostly inhibitors; 360,000 tested, 3% active; AID 485364, 2010; note: % is set by controls: 0 for no effect and ±100 for the full control effect; nearly all actives have a fitted effect of over 60% in size
#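 First, TGR (20 nM dispensed) and NADPH were mixed with compound. Second, a 15 min room-temperature incubation followed. Third, further NADPH and then DTNB were added to start the reaction. Finally, TNB absorbance was monitored kinetically.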
# Pf growth 96h: Primary qHTS for delayed death inhibitors of the malarial parasite plastid, 96 hour incubation. P. falciparum luciferase reporter growth, 96 h. 320,000 tested, 6.9% active. Potency, µM (doses to about 28.7 µM), for the others: at the highest dose activity change, negative = inhibition, most hits filed as inhibitors; note: % is set by controls: 0 for no effect and ±100 for the full control effect
#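 Readout is luminescence from an integrated firefly luciferase in P. falciparum. Red cells, 2% hematocrit and 0.05% parasitemia final, were cultured with compound through two parasite generations (96 hours) at 37 C, 5% CO2.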
# * marks the source's active call; other numbers are inactive results; u = inconclusive; x = not tested or not shown; [ ] = remark or other dose. Compounds with a hit are over-represented: about 11% of the library has one in this group of screens. Unless noted, calls come from the whole dose curve; as a rule, active = well fitted curve in the direction sought with a large enough effect; inconclusive = small, poorly fitted or top-dose-only effect, or another doubt; inactive = no such curve, though single readings can be large; an effect the other way counts as inactive or inconclusive. Potency is the fitted concentration of half-maximal effect.
SMILES,Pf growth 48h,NS1 function inh,AMA1-RON2 inh,Sm TGR block,Pf growth 96h
COc1cc(/C=C2/SC(=O)NC2=O)ccc1Oc1ccc([N+](=O)[O-])cc1[N+](=O)[O-],u,-40%,-13%,-34%,u
Cc1cc2c(cc1S(=O)(=O)NCc1ccc(N(C)C)cc1)OCC(=O)N2,-16%,-23%,-5%,-10%,u
Cc1cc(C(=O)Nc2ccccc2C(=O)O)oc1C,44%,-23%,0%,-11%,56%
Cc1ccc(NC(=O)Cn2cccc2)cc1Cl,24%,-20%,-6%,32µM*,u
Cc1cccc(NC(=O)CSc2nc3ccccc3nc2N2CCCCC2)c1,13µM*,0%,30%,-18%,u
Cc1ccc2c(c1)-c1nc(-c3ccc(Cl)cc3)cc(-c3coc4ccccc4c3=O)c1CO2,x,x,x,-9%,x
C=CC[C@]12C[C@@H](OC)C(=O)C=C1O[C@@H](c1ccc(OC)c(OC)c1)[C@H]2C,x,x,4%,x,x
CCOc1ccccc1OCC(=O)Nc1cccc(S(=O)(=O)NC2=NCCCCC2)c1,u,x,6%,3%,u
CCCCOCC(O)Cn1c(C)nc2ccccc21 (stereo unspecified),14%,-3%,-13%,0%,32%
Cc1sc(NC(=O)/C=C/C(=O)O)c(C(N)=O)c1-c1ccc(C(C)(C)C)cc1,8.3µM*,-47%,-14%,-2%,167%
CNC(=S)Nc1ccc2nc(C)c(C)nc2c1,70%,-10%,-12%,32µM*,4%
N/C(=N\OC(=O)c1cccc(Cn2cc(C(F)(F)F)ccc2=O)c1)c1ccc(Cl)cc1,u,-32%,-20%,4%,u
CCN(CC)c1ccc(/C=N/Nc2nc3ccccc3[nH]2)c(O)c1,x,-62%,u,-2%,1.2µM*
Cc1ccc(Sc2ccc(N3CCC(C(=O)Nc4cc(C)cc(C)c4)CC3)nn2)cc1,x,x,x,-1%,x
Cc1ccsc1C(=O)N(Cc1nnc(-c2ccccc2Cl)o1)C1CC1,u,x,4%,-8%,u
CCOC(=O)N1CCc2c(sc(NC(=O)C3COc4ccccc4O3)c2C(N)=O)C1 (stereo unspecified),u,0%,5%,3%,9.3µM*
CC(C)C[C@H](NC(=O)OC(C)(C)C)c1nnc(SCc2ccccc2)o1,8.3µM*,-6%,1%,-8%,x
O=C(CCN1C(=O)/C(=C\c2ccccc2)SC1=S)N1CCOCC1,12µM*,1%,-12%,6%,-14%
COc1cc(Cl)c(C)cc1NC(=O)c1ccccc1-n1cnnn1,x,x,-3%,x,x
CC(C)C(=O)Nc1nnc(S(=O)(=O)N(C)c2ccc(Cl)cc2)s1,14%,4%,6%,-1%,2.9µM*
CCc1ccc(OCC(=O)NNC(=O)c2cnccn2)c(Br)c1,10µM*,-48%,97%,7%,u
c1ccc(C(c2ccccc2)N2CCN(C(c3ccccn3)c3nnnn3C3CCCC3)CC2)cc1 (stereo unspecified),-12%,2%,1%,0%,4.7µM*
CC1CCCC(C)N1CC(O)Cn1c2ccccc2c2ccccc21 (stereo unspecified),-26%,-6%,-2%,u,1%
COc1ccc(-c2csc3nc(C)nc(N4CCN(C(C)=O)CC4)c23)cc1OC,4.1µM*,-4%,4%,-1%,5%
CCOC(=O)c1c(C)[nH]c(C)c1S(=O)(=O)N1CCC(C(=O)Nc2ccc(C)c(N(C)C)c2)CC1,x,x,x,2%,x
SMILES,Pf growth 48h,NS1 function inh,AMA1-RON2 inh,Sm TGR block,Pf growth 96h
CCN(CC)C1CCN(Cc2cn[nH]c2-c2ccc(OC)c(F)c2)C1 (stereo unspecified),12%,0%,0%,-31%,2.1µM*
Cc1c(C(=O)OCCOC(C)C)[nH]c2c1C(=O)CC(c1ccco1)C2 (stereo unspecified),u,-15%,-5%,u,u
CC(C)=CCC12Oc3cc(O)ccc3C1(O)Oc1cc3c(c(O)c1C2=O)C=CC(C)(C)O3 (stereo unspecified),x,x,-1%,x,x
COC(=O)c1cccc(-n2c(CCC(=O)O)ccc2-c2ccc(OC)cc2)c1,x,x,x,13µM*,x
O=C(NCc1ccccc1)c1cc(-c2cccc(O)c2)on1,50%,-6%,8%,5%,-29%
CCCCn1c(N)c(N(CCC(C)C)C(=O)C2CC(=O)N(c3ccc(OC)cc3OC)C2)c(=O)[nH]c1=O (stereo unspecified),-2%,x,-5%,9%,-14%
COc1ccc(Cn2nnnc2C(c2ccccc2Cl)N2CCN(C3CCCC3)CC2)cc1 (stereo unspecified),15µM*,-8%,-3%,0%,75%
CCC1S/C(=N/N=C/c2ccco2)N(Cc2ccccc2)C1=O (stereo unspecified),u,1%,u,20µM*,u
O=C(c1ccco1)N1CCN(S(=O)(=O)c2ccc3c(c2)CCN3C(=O)C2CCC2)CC1,13µM*,-9%,1%,-11%,-6%
COc1cc(CN2CCC(CO)(CCOc3ccccc3)CC2)cc(OC)c1OC,5.9µM*,-1%,-4%,9%,9%
COc1cc2c(cc1OC)C(NC(=O)C(F)(F)F)C/C2=N\O (stereo unspecified),13µM*,x,-15%,2%,13%
Cc1cccc(NC(=O)Nc2nnc(N3CCCCC3C)s2)c1C (stereo unspecified),x,-1%,-8%,0%,2.1µM*
CCOc1cc(CO)cc(Br)c1OCC(=O)Nc1ccccc1C,-17%,-4%,-3%,15%,61%
Cc1ccc(-c2ccccc2NC(=O)C2C3C=CC(C3)C2C(=O)O)o1 (stereo unspecified),u,-9%,-9%,35µM*,-20%
O=C(CCN1C(=O)/C(=C/c2ccccc2Cl)SC1=S)N1CCCC1,u,-8%,-13%,-19%,u
NC(C(=O)O)C(c1ccccc1)C(F)F (stereo unspecified),13%,1%,27%,56µM*,60%
CC(=O)Nc1ccnn1C1CCN(C(=O)c2cccc(C)c2C)CC1,-8%,0%,15%,0%,-34%
CC(=O)C1=C(C)NC(SCC(=O)c2ccc(F)cc2)=C(C#N)C1CC(C)C (stereo unspecified),u,u,-5%[2.32 µM],u,8.3µM*
CCCNC(=O)c1ccc(CN2CCc3ccccc3C2)cc1,10µM*,-1%,-1%,1%,249%
CSc1ccc(C2c3[nH]c4ccccc4c3CCN2C(=O)c2cc(C)n(C)n2)cc1 (stereo unspecified),u,12%,x,x,32%
CNC(=S)Nc1ccc2nc(C)oc2c1,12%,3%,-4%,-3%,39%
OC1=C(O)c2nc3cc(C(F)(F)F)ccc3nc21,u,7%,28µM*,0%,-8%
COc1cccc(NC(=O)C2CC(=O)n3cnnc3S2)c1 (stereo unspecified),u,-55%,u,0.63µM*,4%[5.75 µM]
